KB-3-1 tox: qHTS assay for MDR1-selective chemotherapeutics: Primary screen using the parental adenocarcinoma cell KB-3-1. KB-3-1 viability, CellTiter-Glo ATP luminescence, 72 h. Potency, µM (top dose mostly 46.1 µM), usual class: cytotoxic. 400,000 compounds, 1.4% hits. AID 1347075, 2019; note: nearly all actives have a fitted effect of over 60% in size
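72 h, 37 °C compound treatment of KB-3-1 parental cells; CellTiter-Glo added, 10 min, luminescence read. Data corrected against DMSO-only plates and normalized before curve fitting.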
SW480 rerep: A quantitative high throughput screen for small molecules that induce DNA re-replication in SW480 colon adenocarcinoma cells; SW480 DNA re-replication, Hoechst DNA content imaging, 48 h; Potency, µM (titrated, usually from 46.1 µM), most hits filed as activators; 340,000 compounds, 1.8% hits; AID 624297, 2012; note: nearly all actives have a fitted effect of over 55% in size
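Cells (250 per well) received 23 nL compound or DMSO by pin tool and were kept 48 hr at 37 C, 5% CO2. Nuclei were then stained with Hoechst for 40 min and scanned for DNA content.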
ELG1 repair inh: qHTS screen for small molecules that inhibit ELG1-dependent DNA repair in human embryonic kidney (HEK293T) cells expressing luciferase-tagged ELG1; HEK293T ELG1-luciferase reporter, luminescence, 16 h; DNA damage induced by 5-fluorouridine; Potency, µM (highest dose often 46.1 µM), hits mostly inhibitors; 330,000 compounds, 2.3% hits; AID 504467, 2011; note: nearly all actives have a fitted effect of over 55% in size
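HEK293T cells expressing luciferase-tagged ELG1 (2,000/well) received 5-Fluorouridine plus compound or DMSO for 16 hr at 37 °C. Luciferase was read by ONE-Glo luminescence after 30 min at room temperature.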
MCF10A rereplic: A quantitative high throughput screen for small molecules that induce DNA re-replication in MCF 10a normal breast cells; Potency, µM (series often up to 46.1 µM), actives largely listed as activators; 350,000 compounds, 2.9% hits; MCF 10A DNA re-replication, Hoechst nuclear intensity, 48 h; note: nearly all actives have a fitted effect of over 50% in size
KB-V1 MDR tox: qHTS assay for MDR1-selective chemotherapeutics: Primary screen using the drug-selected MDR subline cells KB-V1; KB-V1 MDR cells viability, CellTiter-Glo, 72 h; Potency, µM (titrated, usually from 46.1 µM), hits mostly cytotoxic; 400,000 compounds, 3.4% hits; note: nearly all actives have a fitted effect of over 60% in size
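Following 72 h at 37 degrees C with compound, KB-V1 cell viability was read by CellTiter-Glo luminescence, medium being phenol-red-free DMEM plus 10% FBS; concentration-response parameters came from normalized, curve-fitted qHTS data.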
ELG1 FLuc counter: qHTS screen for small molecules that inhibit ELG1-dependent DNA repair: Hit Confirmation in Cell-Based Luciferin Assay; shares compounds with ELG1 repair inh; cell-free firefly luciferase luminescence counter-screen, ViewLux; Potency, µM (top dose mostly 46.1 µM), usual class: inhibitors; 350 compounds, 3% hits; AID 624247, 2012
ELG1 Luc conf: HTS assay for small molecules that inhibit ELG1-dependent DNA repair in human embryonic kidney (HEK293T) cells expressing luciferase-tagged ELG1: Hit Confirmation; HEK293T ELG1-luciferase levels, luminescence; cells co-treated with 5-fluorouridine; Potency, µM (series often up to 46.1 µM), actives largely listed as inhibitors; 670 compounds, 68% hits; shares compounds with ELG1 repair inh; note: nearly all actives have a fitted effect of over 55% in size
ELG1 MMS Luc: confirmation of human ELG1 repair inhibitors, MMS stimulated | shares compounds with ELG1 repair inh | HEK293T luciferase-tagged ELG1 level, MMS stimulated | Potency, µM (top dose mostly 46.1 µM), usual class: inhibitors | 670 compounds, 53% hits | AID 624249; note: nearly all actives have a fitted effect of over 60% in size
ELG1 5-FU: qHTS screen for small molecules that inhibit ELG1-dependent DNA repair: Hit Confirmation with 5FU Viability; shares compounds with ELG1 repair inh; cell viability with 5-FU, ELG1-dependent repair; Potency, µM (titrated, usually from 46.1 µM), usual class: cytotoxic; 670 tested, under 10 active;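 note: ELG1-luc HEK293T cells cotreated with 5-fluorouridine at 10 µM final; viability measured 16 h after compound addition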
ELG1 MMS viab: qHTS screen for small molecules that inhibit ELG1-dependent DNA repair: Hit Confirmation with MMS Viability | AID 624251, 2012 | shares compounds with ELG1 repair inh | Potency, µM (titrated, usually from 46.1 µM), actives largely listed as cytotoxic | Cell viability with MMS, ELG1-dependent DNA repair | 670 compounds, 33% hits;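 note: ELG1-luc HEK293T cells co-treated with 10 µM MMS; viability read 16 h after compound addition; nearly all actives have a fitted effect of over 60% in size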
Cell viab unstim: qHTS screen for small molecules that inhibit ELG1-dependent DNA repair: Hit Confirmation with Unstimulated Viability Assay. shares compounds with ELG1 repair inh. cell viability counter-screen, unstimulated, luminescence. Potency, µM (doses to about 45.9 µM), usual class: cytotoxic. 900 compounds, 8% hits;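 note: compound exposure lasted 16 hours before reading; nearly all actives have a fitted effect of over 55% in size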
FLuc biochem: qHTS screen for small molecules that inhibit ELG1-dependent DNA repair: Hit Confirmation in Biochemical Luciferin Assay; shares compounds with ELG1 repair inh; purified firefly luciferase, luminescence counter-screen; Potency, µM (highest dose often 57.5 µM), usual class: inhibitors; 350 compounds, 10% hits; AID 624253, 2012
Numbers stand for hits; ! = not active in a repeat; [ ] = another dose, or the depositor's remark. Compounds with a hit are over-represented: about 8.2% of the library has one in this group of screens. Calls come from the whole dose curve; as a rule, active = well fitted curve in the direction sought with a large enough effect; inconclusive = small, poorly fitted or top-dose-only effect, or another doubt; inactive = no such curve, though single readings can be large; an effect the other way counts as inactive or inconclusive.

For O=C(Nc1n[nH]c(=S)s1)c1ccc2ccccc2c1 the results were KB-3-1 tox inactive, SW480 rerep inactive, ELG1 repair inh inconclusive, MCF10A rereplic inactive and KB-V1 MDR tox inactive.
Screening O=C(CN1C(=O)c2ccccc2S1(=O)=O)Nc1cc(S(=O)(=O)N2CCOCC2)ccc1N1CCOCC1 returned KB-3-1 tox inconclusive and KB-V1 MDR tox inactive.
Screening O=C(CSCC(=O)N1CCN(c2ccccc2)CC1)Nc1nc(-c2ccc(Cl)s2)cs1 returned KB-3-1 tox inactive, SW480 rerep inactive, ELG1 repair inh inconclusive, MCF10A rereplic inactive, KB-V1 MDR tox inactive, ELG1 FLuc counter inactive, Cell viab unstim inconclusive and FLuc biochem inactive.
O=C(NCc1ccc(F)cc1)c1cc(C2CCCN(C(=O)c3ccccn3)C2)on1 (centres undefined) was read as KB-3-1 tox inactive and KB-V1 MDR tox inactive.
Cc1cccc(/C=C/c2onc(C)c2S(=O)(=O)N2CCC(C(=O)N3CCC(C)CC3)CC2)c1 was read as KB-3-1 tox 16µM!, SW480 rerep inactive, ELG1 repair inh 1.8µM, MCF10A rereplic inconclusive, KB-V1 MDR tox inconclusive, ELG1 Luc conf 1.3µM, ELG1 MMS Luc inactive, ELG1 5-FU inconclusive, ELG1 MMS viab inactive and Cell viab unstim inconclusive.
For COc1c(Br)cc(Br)cc1/C=N/NC(=O)c1ccncc1 the results were KB-3-1 tox inactive, SW480 rerep inactive, ELG1 repair inh inactive, MCF10A rereplic inactive and KB-V1 MDR tox inactive.
Screening COc1ccc(NC(=O)c2csc(Cc3ccc(Cl)cc3)n2)cc1 returned KB-3-1 tox inactive, SW480 rerep inactive, ELG1 repair inh inconclusive, MCF10A rereplic inactive and KB-V1 MDR tox inactive.
Screening CCOc1ccccc1CNC(=O)c1cc(-c2ccc(OC)cc2)nc2ccc(C(C)C)cc12 returned KB-3-1 tox inactive and KB-V1 MDR tox inactive.
`Cc1ccc(C(=O)Nc2cccc3[nH]c(C(F)(F)F)nc23)cc1` gave KB-3-1 tox 16.4µM, SW480 rerep inactive, ELG1 repair inh inconclusive, MCF10A rereplic inconclusive, KB-V1 MDR tox 18.4µM, ELG1 Luc conf 15.8µM, ELG1 MMS Luc 7.91µM, ELG1 5-FU inactive, ELG1 MMS viab 8.88µM and Cell viab unstim inconclusive.
Screening CCC1CN(S(=O)(=O)c2cc(-c3cc(C)no3)ccc2OC)c2cc(C)ccc2O1 (centres undefined) returned KB-3-1 tox inactive, SW480 rerep inconclusive, ELG1 repair inh inconclusive, MCF10A rereplic inactive and KB-V1 MDR tox inactive.
For CC(C)CC(=O)NC(c1ccccc1)c1c(O)ccc2ccccc12 (centres undefined) the results were KB-3-1 tox inactive, SW480 rerep inactive, ELG1 repair inh inconclusive, MCF10A rereplic inactive and KB-V1 MDR tox inactive.
`CCN(CC)S(=O)(=O)c1cccc(-n2c(O)c(C=Nc3ccccc3C(=O)O)c3ccccc3c2=O)c1` gave KB-3-1 tox inactive, SW480 rerep inactive, ELG1 repair inh 5.8µM, MCF10A rereplic inactive, KB-V1 MDR tox inactive, ELG1 Luc conf 0.35µM, ELG1 MMS Luc 0.35µM, ELG1 5-FU inactive, ELG1 MMS viab 0.4µM and Cell viab unstim 0.44µM.
COc1ccc(-c2cc(C(F)F)n3ncc(C(=O)Nc4ccc(C(=O)N5CCOCC5)cc4)c3n2)cc1 was read as KB-3-1 tox inactive, SW480 rerep inactive, ELG1 repair inh 2.6µM, MCF10A rereplic inactive, KB-V1 MDR tox inactive, ELG1 Luc conf 2.8µM, ELG1 MMS Luc inactive, ELG1 5-FU inconclusive, ELG1 MMS viab inactive and Cell viab unstim inconclusive.
For CCN(CC(=O)Nc1cccc(OC)c1)CC(=O)Nc1cccc2ccccc12 the results were KB-3-1 tox inactive, SW480 rerep inactive, ELG1 repair inh inconclusive, MCF10A rereplic inactive and KB-V1 MDR tox inconclusive.
For O=C(c1ccc(Cl)c(S(=O)(=O)N2CCOCC2)c1)N1CCN(c2ccccc2)CC1 the results were KB-3-1 tox inactive, SW480 rerep inactive, ELG1 repair inh 0.082µM, MCF10A rereplic inconclusive, KB-V1 MDR tox inconclusive, ELG1 FLuc counter inactive, ELG1 Luc conf inconclusive, ELG1 MMS Luc inactive, ELG1 5-FU inactive, ELG1 MMS viab inactive, Cell viab unstim inconclusive and FLuc biochem inactive.
Screening COc1ccc(C(=O)O/N=C/c2c(C(F)(F)F)nn(C)c2SCc2ccccc2Cl)cc1 returned KB-3-1 tox 7.31µM, SW480 rerep inconclusive, ELG1 repair inh inactive, MCF10A rereplic inconclusive and KB-V1 MDR tox inconclusive.
For Cc1ccc2c(c1)[C@H]1[C@H](CO2)[C@H](c2ccccc2)[C@]2(C)C(=O)N(C)CC(=O)N12 the results were KB-3-1 tox inactive, SW480 rerep inactive, MCF10A rereplic inactive and KB-V1 MDR tox inactive.
